Results as given in PubChem BioAssay (NCI).
Compounds without any hit were thinned out: in the full panel of roughly 83,000, 20% have a hit.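 Results are percent growth after 48 hours of single-concentration exposure. 100 means growth as in untreated cells, lower positive values show inhibition; negative values down to -100 show cell death.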 Active and inactive are the calls of the source. The calls were made as follows: active = growth percent below 10; inactive = the rest.

Tested on: ACHN renal
Assay: NCI-60 one-dose screen, 48 h (100 = growth as untreated, 0 = no growth, -100 = all killed)
Conditions: 10 µM unless noted

Structure (SMILES) | growth
O=c1[nH]c2ccc(Cl)cc2cc1CSc1ccccc1Nc1nccc(-c2ccc(Cl)cc2)n1 | 95.7% (inactive)
CC(C)(C)OC(=O)N1C(=O)c2c(c3c4ccccc4[nH]c3c3ccc4ccccc4c23)C1=O | 34.5% (inactive)
CNC(=O)c1cc(-c2ccc(NC(=O)Nc3ccc(N4CCN(C)CC4)c(C(F)(F)F)c3)cc2)nc2cccnc12 | -94.6% (active)
C/C(=N/NC(N)=S)c1ccc(Nc2nc(SCC(C)C)nc(-c3ccc(F)cc3)c2C#N)cc1 | 12.5% (inactive)
CCCCN1C(=O)/C(=c2\sc3n(c2=O)C2C(NN=3)N(CC)C(=O)N2CC)c2cc(Cl)ccc21 (stereo not drawn) | 64.5% (inactive)
COc1cc(-c2nc3ccc(-c4nnc(SCC(=O)Nc5ccc(C(C)=O)cc5)o4)cc3[nH]2)cc(OC)c1OC | 98.9% (inactive)
N#Cc1c(-c2ccc(Cl)cc2)nc(SCc2ccc(F)cc2)nc1N1CCNCC1 | 36% (inactive)
Cn1cc(-c2cc(N)n3nc(-c4cn(C)c5ccc(Br)cc45)cc3n2)c2cc(Br)ccc21 | 92.2% (inactive)
Cc1cc(C(=O)Nc2sc3c(c2C(N)=O)CCC(=O)C3)ccc1OCCN1CCCCC1 | 91.1% (inactive)
NS(=O)(=O)c1ccc(Nc2nc(SCC(=O)c3ccc(Cl)cc3)nc3ccccc23)cc1 | 89% (inactive)
CC(C)(C)Nc1nc2c(OCCc3ccccc3)cccn2c1-c1ccc(O)cc1 | 65.1% (inactive)
CCOc1ccc2nc(NC(=O)c3ccc(C(F)(F)F)cc3)sc2c1 | 110% (inactive)
N#Cc1c(-c2ccc(Cl)cc2)nc(SCc2ccc([N+](=O)[O-])cc2)nc1N1CCNCC1 | -67.4% (active)
